Results taken from PubChem BioAssay.

Each compound was assayed against Voltage-gated potassium channel subunit beta-2 (Rattus norvegicus) (UniProt P62483) (assay: enhancers of rat Kvbeta2 NADPH turnover – biochemical, NADPH fluorescence, primary screen (AID 623;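 also: fluorescence intensity change per second fitted from 20 to 320 s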)). Conditions: Recombinant KvBeta, NADPH fluorescence decrease slope, 10 min; at 10 µM; hits give low values.
Chain of Voltage-gated potassium channel subunit beta-2 (Rattus norvegicus) (P62483 whole entry, looked up): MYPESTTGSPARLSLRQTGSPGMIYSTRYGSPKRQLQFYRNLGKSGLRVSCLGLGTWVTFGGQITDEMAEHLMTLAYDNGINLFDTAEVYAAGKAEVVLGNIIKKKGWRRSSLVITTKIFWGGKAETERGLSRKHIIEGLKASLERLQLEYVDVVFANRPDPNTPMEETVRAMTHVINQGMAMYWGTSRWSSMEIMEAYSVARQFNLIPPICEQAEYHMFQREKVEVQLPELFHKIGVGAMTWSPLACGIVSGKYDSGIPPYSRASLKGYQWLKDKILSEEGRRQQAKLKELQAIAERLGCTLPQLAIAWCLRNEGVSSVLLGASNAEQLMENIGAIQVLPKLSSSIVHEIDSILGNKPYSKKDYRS

NADPH fluorescence slope, inactive:
COC(=O)c1ccccc1NC(=O)CC(NCc1ccccc1)C(=O)O (stereo not given) -8.7e-06, CCOC(=O)N1CCN(C(=O)c2ccc(CS(=O)(=O)c3c(Cl)cccc3Cl)o2)CC1 -6.8e-05, O=C(Cc1ccccc1)Nc1ccc(CN2CCOCC2)cc1 -3.3e-05, COc1ccc(N(CC(=O)O)S(=O)(=O)c2ccc(OC)c(OC)c2)cc1 6.8e-05, Cc1ccc(C)c(C(=O)CC2(O)C(=O)N(C)c3ccccc32)c1 (stereo not given) -5.8e-05, CCC1CCCN1Cn1cnc2c([nH]c3ccc(OC)cc32)c1=O (stereo not given) -1.1e-05, CC1Cc2nc(SCC(=O)Nc3ccc4c(c3)OCO4)n(-c3ccc(F)cc3)c(=O)c2S1 (stereo not given) -6.4e-05, CCCn1c(C)nc2c(c1=O)c1nc3ccccc3nc1n2CCc1ccccc1 2.6e-05, CCOC(=O)C(CCc1nnc(N)s1)C(=O)OCC 1.7e-06, CCOC(=O)c1c(N)sc(C(=O)N2CCOCC2)c1C 2.6e-05, Cc1oc(-c2cccc(Cl)c2)nc1CN1CCC(C(=O)N2CCN(c3ccccc3F)CC2)CC1 -2.2e-05, COc1ccc(NC(=O)CN2CCN(S(=O)(=O)c3ccc(Cl)cc3)CC2)cc1 -2.8e-05, O=C(CS(=O)(=O)c1cn(Cc2ccc(Cl)cc2)c2ccccc12)N1CCCC1 -3.5e-05, O=C(OCc1cc2ccccc2[nH]c1=O)c1ccco1 -6e-05, CC1CCCCC1NC(=O)c1nn(C)c(=O)c2ccccc12 (stereo not given) 1.8e-06, COc1ccccc1Oc1ccc(S(=O)(=O)N2CCOCC2)cc1S(=O)(=O)N1CCOCC1 5.2e-07, CCOC(=O)N1CCN(C(=O)CSc2ncnc3ccccc23)CC1 -2.4e-05, COC(=O)Nc1nnc(CCc2ccccc2)s1 -4.7e-05, O=C(c1ccco1)N1CCN(CCCCN2C(=O)c3ccccc3C2=O)CC1 4.7e-06, Fc1ccccc1Cn1nnc2c(-n3ccnc3)ncnc21 3.6e-05, N/C(=N/O)c1nc(N2CCCC2)nc(N(c2ccccc2)c2ccccc2)n1 -3.2e-05, Cc1ccc(NC(=O)C2CCCN(S(=O)(=O)c3cnc[nH]3)C2)c(Br)c1 (stereo not given) -6.4e-05, Cc1ccn2cc(CCNC(=O)CC(C)(C)C)nc2c1 -5.9e-05, O=C1c2cccnc2C(=O)N1c1cccc(-c2nc3ccccc3o2)c1 -4e-05, CSc1nc2c(c(=O)n1C)SC(C)C2 (stereo not given) -4.8e-05, O=C(Nc1cccc2ccccc12)N1CCN(c2ccccc2)CC1 -2.7e-05, Cc1nnc(SCC(=O)NCCN2C(=O)CSC2=O)s1 -1e-05, CN(C(=O)COc1cc(=O)n(C)c2ccccc12)c1ccc(Br)cc1 -1.3e-05, CCOC(=O)c1c(C)oc2c1c(C(c1ccncc1)N1CCOCC1)c(O)c1ccccc12 (stereo not given) 2.5e-05, CCOC(=O)CNC(=O)CSc1nc(N)cc(N)n1 2.9e-05, CC(C)(CSc1nncn1N)NS(=O)(=O)c1ccc(Cl)cc1 -4.4e-05, O=C(CCNS(=O)(=O)c1cccs1)Nc1ccccc1F -6.3e-05, CC(C)(C)c1nnc(NC(=O)C2CCN(c3ncccn3)CC2)s1 -3.5e-05, COc1cc(Cl)c(C)cc1NC(=O)COC(=O)c1cnc(C)cn1 3.8e-05, O=C(CN1CCN(Cc2ccc3c(c2)OCO3)CC1)Nc1ccc2c(c1)OCCO2 -4.2e-05, CCC(C)NC(=O)C1(C)CCC(=O)N1CCc1ccc(OC)c(OC)c1 (stereo not given) -8.3e-06, COC(=O)Cc1c(C)c2ccc(OCC(=O)N3CCOCC3)cc2oc1=O -1.5e-05, CC1=C(C(=O)Nc2ccccc2C)C2(CCCC2)C(C(N)=O)C(=O)N1 (stereo not given) -4.6e-05, O=C(O)C1CC=CCC1C(=O)Nc1ccc(S(=O)(=O)N2CCCc3ccccc32)cc1 (stereo not given) -3.1e-05, CCCC(=O)Nc1ccccc1-c1nnn(CC(=O)Nc2ccc(OC)cc2)n1 1e-05

The compounds below were run against Alpha-2C adrenergic receptor (Homo sapiens) (UniProt P18825) (assay: compounds altering alpha2C-coupled GIRK flux – cell-based, HEK293 alpha2C/GIRK1/2, thallium flux, primary screen (AID 624;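 active = fluorescence slope after compound addition differing from the mean of all screened samples at 99.7% confidence, in either direction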;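 also: slope of fluorescence ratio to pre-addition baseline per second over 15 to 24 s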)). Conditions: thallium flux BTC fluorescence, at 10 µM, actives lie on both sides.
Chain of Alpha-2C adrenergic receptor (Homo sapiens) (P18825 whole entry, looked up): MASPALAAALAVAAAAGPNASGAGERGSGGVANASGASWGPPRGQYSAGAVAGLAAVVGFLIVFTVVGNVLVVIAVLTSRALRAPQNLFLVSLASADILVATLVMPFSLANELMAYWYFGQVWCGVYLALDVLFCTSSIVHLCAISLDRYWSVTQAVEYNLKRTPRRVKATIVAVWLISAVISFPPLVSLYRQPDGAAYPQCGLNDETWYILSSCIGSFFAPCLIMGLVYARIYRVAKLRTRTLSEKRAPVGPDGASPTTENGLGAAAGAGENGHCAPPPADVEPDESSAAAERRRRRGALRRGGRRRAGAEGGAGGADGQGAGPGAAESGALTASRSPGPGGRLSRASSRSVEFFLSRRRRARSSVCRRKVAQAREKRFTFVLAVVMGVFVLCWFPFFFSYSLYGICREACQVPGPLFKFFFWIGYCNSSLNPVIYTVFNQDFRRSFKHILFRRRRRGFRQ

slope, inactive:
COC(=O)c1ccccc1NC(=O)CC(NCc1ccccc1)C(=O)O (stereo not given) 0.00289, CCOC(=O)N1CCN(C(=O)c2ccc(CS(=O)(=O)c3c(Cl)cccc3Cl)o2)CC1 0.00631, O=C(Cc1ccccc1)Nc1ccc(CN2CCOCC2)cc1 0.00462, COc1ccc(N(CC(=O)O)S(=O)(=O)c2ccc(OC)c(OC)c2)cc1 0.00634, Cc1ccc(C)c(C(=O)CC2(O)C(=O)N(C)c3ccccc32)c1 (stereo not given) 0.00346, CCC1CCCN1Cn1cnc2c([nH]c3ccc(OC)cc32)c1=O (stereo not given) 0.0053, CC1Cc2nc(SCC(=O)Nc3ccc4c(c3)OCO4)n(-c3ccc(F)cc3)c(=O)c2S1 (stereo not given) 0.00514, CCCn1c(C)nc2c(c1=O)c1nc3ccccc3nc1n2CCc1ccccc1 0.00428, CCOC(=O)C(CCc1nnc(N)s1)C(=O)OCC 0.00419, CCOC(=O)c1c(N)sc(C(=O)N2CCOCC2)c1C 0.00763, Cc1oc(-c2cccc(Cl)c2)nc1CN1CCC(C(=O)N2CCN(c3ccccc3F)CC2)CC1 0.00639, COc1ccc(NC(=O)CN2CCN(S(=O)(=O)c3ccc(Cl)cc3)CC2)cc1 0.00382, O=C(CS(=O)(=O)c1cn(Cc2ccc(Cl)cc2)c2ccccc12)N1CCCC1 0.00627, O=C(OCc1cc2ccccc2[nH]c1=O)c1ccco1 0.0037, CC1CCCCC1NC(=O)c1nn(C)c(=O)c2ccccc12 (stereo not given) 0.00592, COc1ccccc1Oc1ccc(S(=O)(=O)N2CCOCC2)cc1S(=O)(=O)N1CCOCC1 0.00572, CCOC(=O)N1CCN(C(=O)CSc2ncnc3ccccc23)CC1 0.00632, COC(=O)Nc1nnc(CCc2ccccc2)s1 0.00467, O=C(c1ccco1)N1CCN(CCCCN2C(=O)c3ccccc3C2=O)CC1 0.00572, Fc1ccccc1Cn1nnc2c(-n3ccnc3)ncnc21 0.00439, N/C(=N/O)c1nc(N2CCCC2)nc(N(c2ccccc2)c2ccccc2)n1 0.00592, Cc1ccc(NC(=O)C2CCCN(S(=O)(=O)c3cnc[nH]3)C2)c(Br)c1 (stereo not given) 0.00566, Cc1ccn2cc(CCNC(=O)CC(C)(C)C)nc2c1 0.00588, O=C1c2cccnc2C(=O)N1c1cccc(-c2nc3ccccc3o2)c1 0.00507, CSc1nc2c(c(=O)n1C)SC(C)C2 (stereo not given) 0.00545, O=C(Nc1cccc2ccccc12)N1CCN(c2ccccc2)CC1 0.00612, Cc1nnc(SCC(=O)NCCN2C(=O)CSC2=O)s1 0.00749, CN(C(=O)COc1cc(=O)n(C)c2ccccc12)c1ccc(Br)cc1 0.00662, CCOC(=O)c1c(C)oc2c1c(C(c1ccncc1)N1CCOCC1)c(O)c1ccccc12 (stereo not given) 0.00459, CCOC(=O)CNC(=O)CSc1nc(N)cc(N)n1 0.00537, CC(C)(CSc1nncn1N)NS(=O)(=O)c1ccc(Cl)cc1 0.00436, O=C(CCNS(=O)(=O)c1cccs1)Nc1ccccc1F 0.00565, CC(C)(C)c1nnc(NC(=O)C2CCN(c3ncccn3)CC2)s1 0.00755, COc1cc(Cl)c(C)cc1NC(=O)COC(=O)c1cnc(C)cn1 0.00519, O=C(CN1CCN(Cc2ccc3c(c2)OCO3)CC1)Nc1ccc2c(c1)OCCO2 0.00576, CCC(C)NC(=O)C1(C)CCC(=O)N1CCc1ccc(OC)c(OC)c1 (stereo not given) 0.00621, COC(=O)Cc1c(C)c2ccc(OCC(=O)N3CCOCC3)cc2oc1=O 0.00545, CC1=C(C(=O)Nc2ccccc2C)C2(CCCC2)C(C(N)=O)C(=O)N1 (stereo not given) 0.0058, O=C(O)C1CC=CCC1C(=O)Nc1ccc(S(=O)(=O)N2CCCc3ccccc32)cc1 (stereo not given) 0.00437, CCCC(=O)Nc1ccccc1-c1nnn(CC(=O)Nc2ccc(OC)cc2)n1 0.0062
